From PubChem BioAssay AID720517 (National Center for Advancing Translational Sciences (NCATS), 2013)
Inconclusive results are not listed. Entries that show only a call come without a potency. The source made the active and inactive calls. Calls follow the shape of the dose curve; as a rule, active = well fitted activation curve with a large enough effect; inconclusive = small, poorly fitted or top-dose-only effect; inactive = flat fitted curve, though single readings scatter.

Test: qHTS for Inhibitors of Cell Surface uPA Generation: FP59 Counterscreen for Cherry-picked Compounds
Conditions: FP59 anthrax toxin cytotoxicity counterscreen, cells; series mostly up to 115 µM

Structure (SMILES) | Potency
CN(C)S(=O)(=O)c1ccc(NC(=O)COC(=O)CC2CC3CCC2C3)cc1 (configuration not stated) | inactive
O=C(Nn1cnnc1)c1ccc(Cl)c(Cl)c1 | inactive
COc1cccc(C(=O)NCc2ccc3[nH]c(C)cc3c2)c1 | inactive
CC/C(=N\Nc1ccccc1[N+](=O)[O-])c1ccc(O)cc1 | inactive
COc1ccccc1C(=O)Nc1cccc(C(=O)c2ccccc2)c1 | inactive
c1ccc(C2[C@H]3CN(Cc4cccnc4)[C@H](c4ccccc4)C34CC2(c2ccccc2)C4)cc1 (some centres not stated) | inactive
COC(=O)[C@]1(Cc2ccccc2)N[C@H](CN(C)C(=O)c2ccccc2)[C@@H]2C(=O)N(Cc3ccccc3)C(=O)[C@@H]21 | inactive
COc1ccc(-c2cc3nc(-c4ccccc4)cc(N4CCCC(O)C4)n3n2)cc1 (configuration not stated) | inactive
Cc1ccc(/C=C/C(=O)O)cc1S(=O)(=O)N1CCc2ccccc21 | inactive
COCCCN1CC23C=CC(O2)C(C(=O)O)C3C1=O (configuration not stated) | inactive
Cc1ccccc1C(=O)NCC(=O)Nc1ccc(C)c(S(=O)(=O)N2CCCCCC2)c1 | inactive
COc1ccc(/C(C)=N/N2CCOCC2)c(O)c1 | inactive
O=C(Cc1ccccc1)Nc1ccc(NC(=O)c2ccccc2)c(Cl)c1 | inactive
C=CCn1c(=O)c(C(=O)NCCc2ccc(Cl)cc2)c(O)c2cc(OC)c(OC)cc21 | inactive
CN(C)c1cccc(Oc2nc3c(c(=O)n(C)c(=O)n3C)n2C)c1 | inactive
Cc1nc2ccccc2c2oc(C(=O)Nc3ccc4c(c3)OCCO4)cc12 | inactive
COc1ccc(C(c2sc3nc(C)nn3c2O)N2CCC(C(N)=O)CC2)cc1OC (configuration not stated) | inactive
